Compound activity (PubChem BioAssay)
An excerpt weighted towards active compounds, which were near 6.6% of everything screened.
NR3A LBD binder: modulators (binders) of human NR3A ligand-binding domain. AID 1259313. NR3A LBD differential scanning fluorimetry, Tm shift; 0% = protein alone, 100% = glycine-bound protein. Tm shift relative to glycine control, % at 25 µM. 2.5% of 340,000 active;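 active = melting temperature shift of at least 10% of the positive control shift, at one fixed dose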
Beta cell apopt: beta cell apoptosis inhibition; INS-1E cytokine-induced death, ATP luminescence, 48 h; percent of positive-control rescue, neutral wells zero; protection from apoptosis, % (no concentration beside the values); 0.8% of 300,000 active; AID 435005;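 active = Every replicate reaches about 75%, or at least half do and their mean reaches it too, limit read from the data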;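 note: higher means more ATP so stronger rescue from cytokine killing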
MPTP inh: inhibitors of mitochondrial permeability transition pore | 1.4% of 360,000 active | inhibition, % at 10 µM | isolated mouse mitochondria, Ca2+ swelling absorbance, 30 min;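 active = inhibition of 50% or more, scaled per plate between neutral and stimulator controls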
Mdm2-MdmX inh: inhibitors of human Mdm2/MdmX interaction; SaOS-2 split-luciferase Mdm2/MdmX complementation, luminescence; 3% of 330,000 active; O15151+Q00987; inhibition, % at 8 µM;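 active = inhibition of at least 50% at 8 µM in the primary screen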
Target sequence (O15151 whole entry, looked up): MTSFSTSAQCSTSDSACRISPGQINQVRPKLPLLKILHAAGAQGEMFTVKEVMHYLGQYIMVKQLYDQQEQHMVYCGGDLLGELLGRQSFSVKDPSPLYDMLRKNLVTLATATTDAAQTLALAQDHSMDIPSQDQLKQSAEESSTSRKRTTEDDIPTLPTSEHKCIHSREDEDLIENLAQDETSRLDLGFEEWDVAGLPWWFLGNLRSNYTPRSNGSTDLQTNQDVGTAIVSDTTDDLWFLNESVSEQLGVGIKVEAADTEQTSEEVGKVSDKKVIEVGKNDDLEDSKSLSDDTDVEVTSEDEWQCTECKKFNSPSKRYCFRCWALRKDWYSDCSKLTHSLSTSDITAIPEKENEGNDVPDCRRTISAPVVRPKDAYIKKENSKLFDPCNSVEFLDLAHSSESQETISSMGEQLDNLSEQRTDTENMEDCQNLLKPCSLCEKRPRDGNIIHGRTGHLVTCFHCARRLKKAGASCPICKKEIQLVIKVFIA
Target sequence (Q00987 whole entry, looked up): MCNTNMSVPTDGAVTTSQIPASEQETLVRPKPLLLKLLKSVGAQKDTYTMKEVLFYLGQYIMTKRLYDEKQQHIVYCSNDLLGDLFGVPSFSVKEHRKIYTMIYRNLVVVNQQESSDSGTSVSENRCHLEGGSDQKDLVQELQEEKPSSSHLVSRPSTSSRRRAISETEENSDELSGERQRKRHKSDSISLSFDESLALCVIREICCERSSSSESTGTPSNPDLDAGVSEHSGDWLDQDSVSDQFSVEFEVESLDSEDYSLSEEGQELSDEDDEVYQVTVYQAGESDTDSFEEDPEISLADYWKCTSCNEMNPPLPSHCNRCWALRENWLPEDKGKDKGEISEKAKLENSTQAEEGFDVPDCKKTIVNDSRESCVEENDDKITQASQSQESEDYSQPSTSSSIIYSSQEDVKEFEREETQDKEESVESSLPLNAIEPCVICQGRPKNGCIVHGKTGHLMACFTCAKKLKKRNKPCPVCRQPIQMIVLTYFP
Gli-Sufu block: antagonists of Gli-Sufu signaling; 0.74% of 340,000 active; inhibition, % at 5 µM; Sufu-KO-LIGHT fibroblasts, Gli luciferase reporter luminescence;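 active = inhibition above about 55%, limit read from the data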
CSC inhib: blocks cancer stem cells | inhibition, % at 7.5 µM | 1.1% of 300,000 active | cancer stem cell-like cells viability, luminescence; in the data active = inhibition above about 75%; tested in HMLE shEcad cells
Mdm2 MdmX conf: confirmation of human Mdm2/MdmX interaction inhibitors; shares compounds with Mdm2-MdmX inh; Mdm2-MdmX binding, luminescent assay; inhibition, % at 8 µM; 55% of 10,000 active; in the data active = inhibition above about 40%
Full FLuc ctr: full-length luciferase inhibition in Mdm2/MdmX counter-screen | 77% of 6,200 active | SaOS-2 full-length luciferase counterscreen, luminescence | inhibition, % at 8 µM | shares compounds with Mdm2-MdmX inh;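 active = mean inhibition at 8 µM reaching about 37%, which flags the compound as non-specific, limit read from the data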;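 note: p53-null SaOS-2 cells with luciferase driven by a doxycycline-inducible promoter; compound on cells about two nights before reading with doxycycline added after day one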
Of the large screens only hits and unclear results are named; the others gave an inactive call (follow-up assays come after a bar, where shown).

O=C(O)c1cocc1C(=O)O	none (no result: NR3A LBD binder, Beta cell apopt, Mdm2-MdmX inh, Gli-Sufu block, CSC inhib)
COc1ccc(C)cc1NC(=O)C(CCS(C)(=O)=O)NC(C)=O (stereo not given)	none
COc1ccc2c(c1)NC(c1cc(Cl)cc(Cl)c1O)c1cccn1-2 (stereo not given)	Mdm2-MdmX inh 81 (no result: Beta cell apopt, CSC inhib) | Mdm2 MdmX conf inactive
Cc1ccc(F)c([C@H]2C3C=CCC(c4ccccc4)C3C(=O)N2Cc2ccccc2)c1 (stereo not given in full)	Beta cell apopt 109, Mdm2-MdmX inh 58, CSC inhib 122 | Mdm2 MdmX conf inactive
O=C(C#Cc1cccc([N+](=O)[O-])c1)c1ccccc1	Mdm2-MdmX inh 73 (no result: NR3A LBD binder, Gli-Sufu block) | Mdm2 MdmX conf 63 | Full FLuc ctr 52
O=c1oc2ccccc2cc1-c1nc2c(s1)CCc1ccccc1-2	none
Cc1cc(C)c(NC(=S)N2CCN(c3ccc([N+](=O)[O-])cn3)CC2)cc1C	none
Cn1nnnc1Sc1ncnc2scc(-c3ccccc3Br)c12	Mdm2-MdmX inh 70 | Mdm2 MdmX conf 67 | Full FLuc ctr inactive
Cc1ccc(O)c(NC(=S)NC(=O)c2ccc(-c3ccc(Cl)cc3)o2)c1	NR3A LBD binder 29, Beta cell apopt inconclusive, Mdm2-MdmX inh 51 | Mdm2 MdmX conf inactive
CCn1cc(C(c2ccccc2)C(C(C)=O)[N+](=O)[O-])c2ccccc21 (stereo not given)	none
O=C(CSc1nnc(-c2cccs2)n1-c1ccccc1)Nc1ccccc1	Mdm2-MdmX inh 69 | Mdm2 MdmX conf inactive
COc1ccc(OCC(=O)N/N=C(\C)c2ccc(OC)cc2)cc1	none
Clc1ccccc1CN(Cc1ccccc1)C(c1cccs1)c1nnnn1C1CCCC1 (stereo not given)	none
CCc1nn(CC(=O)NCCc2ccc(OC)cc2OC)c(=O)c2cc3occc3n12	none
Cc1cccc(N(Cc2ccccc2)C(=O)c2ccc(C)c(S(=O)(=O)N3CCOCC3)c2)c1	none (no result: CSC inhib)
O=C1C[C@@H]2c3c(cccc3CN1Cc1ccc(Cl)cc1)C[C@@H](O)[C@H]2O	none (no result: Beta cell apopt, Mdm2-MdmX inh, CSC inhib)
CCOC(=O)/C(=C\c1cccc(O)c1)c1nc2sc(C)c(C)c2c(=O)[nH]1	Mdm2-MdmX inh 82.0 | Mdm2 MdmX conf inactive | Full FLuc ctr inactive
COc1ccc2c(Cl)c(C(=O)NN)sc2c1	none
O=C1C2C(c3ccccc3)CC=CC2[C@H](c2ccc3ccccc3c2)N1Cc1ccccc1 (stereo not given in full)	Mdm2-MdmX inh 57 | Mdm2 MdmX conf inactive
CCOC(=O)c1c(NC(=O)c2c(-c3ccccc3)noc2C)sc(C)c1-c1ccccc1	Mdm2-MdmX inh 100.1 | Mdm2 MdmX conf 93.3 | Full FLuc ctr 51.5
O=S1(=O)c2ccc(Br)cc2N2CCC[C@H]2CN1Cc1ccccc1	Mdm2-MdmX inh 51.8 (no result: Beta cell apopt, CSC inhib) | Mdm2 MdmX conf 51.1 | Full FLuc ctr 37.1
CCCCCc1cc(=O)oc2c(C(CCN3CCN(c4ccccc4)CC3)c3ccc4c(c3)OCO4)c(OC)cc(OC)c12 (stereo not given)	none
COc1ccc(C(CCNCc2ccc(N(C)C)cc2)c2ccccc2OC)cc1 (stereo not given)	Mdm2-MdmX inh 54.0 | Mdm2 MdmX conf inactive
O=[N+]([O-])c1ccc(-c2nc(C(Cl)Cl)c3ccccc3n2)cc1	Beta cell apopt 94.0, Mdm2-MdmX inh 99.0, CSC inhib 96.9 | Mdm2 MdmX conf 100.1 | Full FLuc ctr 51.5
O=C(Nc1nc(-c2cccc3ccccc23)cs1)c1ccc2c(c1)S(=O)(=O)c1ccccc1C2=O	Mdm2-MdmX inh 95, CSC inhib inconclusive | Mdm2 MdmX conf inactive
O=C(O)c1cc([N+](=O)[O-])c(Sc2nc3ccccc3[nH]2)c([N+](=O)[O-])c1	none
O=C(Oc1c(-c2ccccc2)oc2ccccc2c1=O)c1ccccc1	Mdm2-MdmX inh 85 | Mdm2 MdmX conf 61 | Full FLuc ctr inactive
Cc1ccccc1NC(=S)N=Nc1c(O)n(C)c2ccc(S(=O)(=O)N3CCOCC3)cc12	none
Cc1cccc(C)c1OCc1nnc(SCC(=O)Nc2cccc(C(=O)N3CCOCC3)c2)n1C	Mdm2-MdmX inh 53 | Mdm2 MdmX conf inactive
